Among all 310,000 compounds or so, about 14,000 (4.5%) showed an effect of 50% or more. Effects have a minus sign here. Shown is part of a subset that was picked to be rich in strong results.
What follows are compounds tested against human ether-à-go-go-related gene (hERG) potassium channel (human, UniProt Q12809) (assay: primary screen, population patch clamp on CHO cells stably expressing hERG; higher = less effect of the substance).
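Also: peak tail current of the secondary pulse compared with the same well before compound.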

human ether-à-go-go-related gene (hERG) potassium channel, sequence (Q12809 whole entry, looked up): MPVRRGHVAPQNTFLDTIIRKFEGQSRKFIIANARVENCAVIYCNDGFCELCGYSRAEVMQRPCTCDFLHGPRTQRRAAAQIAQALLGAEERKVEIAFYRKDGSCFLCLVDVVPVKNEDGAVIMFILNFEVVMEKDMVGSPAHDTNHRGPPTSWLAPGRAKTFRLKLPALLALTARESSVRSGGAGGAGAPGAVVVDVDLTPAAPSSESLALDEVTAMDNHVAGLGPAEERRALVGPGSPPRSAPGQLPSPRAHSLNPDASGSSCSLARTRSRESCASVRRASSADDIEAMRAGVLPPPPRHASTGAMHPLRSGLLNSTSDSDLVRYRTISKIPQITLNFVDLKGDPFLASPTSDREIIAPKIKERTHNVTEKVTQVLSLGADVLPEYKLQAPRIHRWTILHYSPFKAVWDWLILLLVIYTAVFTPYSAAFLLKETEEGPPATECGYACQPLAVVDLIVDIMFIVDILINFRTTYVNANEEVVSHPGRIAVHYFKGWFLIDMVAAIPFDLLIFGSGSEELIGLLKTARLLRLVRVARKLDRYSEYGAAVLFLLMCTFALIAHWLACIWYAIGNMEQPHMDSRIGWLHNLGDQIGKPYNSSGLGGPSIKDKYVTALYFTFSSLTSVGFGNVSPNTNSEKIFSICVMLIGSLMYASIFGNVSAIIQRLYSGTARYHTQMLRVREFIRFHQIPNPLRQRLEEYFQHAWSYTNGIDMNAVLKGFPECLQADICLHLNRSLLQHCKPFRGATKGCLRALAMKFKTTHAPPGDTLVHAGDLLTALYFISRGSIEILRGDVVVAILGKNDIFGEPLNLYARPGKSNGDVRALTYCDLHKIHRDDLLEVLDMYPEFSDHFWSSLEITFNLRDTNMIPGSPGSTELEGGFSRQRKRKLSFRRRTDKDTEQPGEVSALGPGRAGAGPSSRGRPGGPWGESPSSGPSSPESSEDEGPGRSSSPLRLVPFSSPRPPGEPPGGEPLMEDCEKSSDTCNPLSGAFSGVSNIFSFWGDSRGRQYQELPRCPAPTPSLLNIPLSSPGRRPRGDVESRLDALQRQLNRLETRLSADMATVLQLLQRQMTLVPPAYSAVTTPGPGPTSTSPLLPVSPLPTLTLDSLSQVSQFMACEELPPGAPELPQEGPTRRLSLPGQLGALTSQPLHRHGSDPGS

**Q.** How did the “hERG current change (%, negative = inhibition) at 10uM” value turn out when CN(Cc1ccccc1)C1CCCN(C(=O)c2ccc(Cl)s2)C1 (stereo not drawn) was run?
**A.** Its value is -30.4%.

**Q.** For Cc1c(/C=N/O)c2ccccc2n1C, which “hERG current change (%, negative = inhibition) at 10uM” value is on record?
**A.** Its value is 5.39%.

**Q.** How did the “hERG current change (%, negative = inhibition) at 10uM” value turn out when Cc1ccc(Oc2nnc(-c3ccccc3)c3ccccc23)cc1 was run?
**A.** The value was -2.98%.

**Q.** How did the “hERG current change (%, negative = inhibition) at 10uM” value turn out when COc1ccc(Nc2c3ccccc3nc3ccccc23)cc1 was run?
**A.** Its value is -69.6%.

**Q.** COc1ccccc1N1CCN(C(=O)C(CC(C)C)NC(=O)C2CCCCC2)CC1 (stereo not drawn) was tested. Which “hERG current change (%, negative = inhibition) at 10uM” value did it give?
**A.** Its value is -16.6%.

**Q.** For Cc1c(C(=O)N2CCC3(CC2)OCCO3)sc2ncnc(N3CCc4ccccc4C3)c12, which “hERG current change (%, negative = inhibition) at 10uM” value is on record?
**A.** The value was -33.7%.

**Q.** With Cc1ccc(C(=O)NCCN2CCCC2)cc1.Cl as the compound, how does the “hERG current change (%, negative = inhibition) at 10uM” value read?
**A.** Its value is -5.44%.

**Q.** How did the “hERG current change (%, negative = inhibition) at 10uM” value turn out when CCOC(=O)C1(CCc2ccccc2)CCN(C(=O)CCn2cnnn2)CC1 was run?
**A.** Its value is -43.2%.

**Q.** How did the “hERG current change (%, negative = inhibition) at 10uM” value turn out when COCCOC1CCN(Cc2cn(Cc3ccccc3)nc2-c2cc3ccccc3o2)CC1 was run?
**A.** The value was -67%.

**Q.** Which “hERG current change (%, negative = inhibition) at 10uM” value does the source give for Cc1ccc(N2CC(C(=O)N3CCC(C(=O)NC(C)(C)C)CC3)CC2=O)cc1 (stereo not drawn) here?
**A.** The value was 20.2%.

**Q.** How did the “hERG current change (%, negative = inhibition) at 10uM” value turn out when CCCN1CCC(=O)N([C@H](CSc2ccc(C)cc2)c2ccccc2)CC1 was run?
**A.** Its value is -76%.

**Q.** COC(=O)C1=C(c2ccc(F)cc2OCc2ccccc2)C[C@@H]2CC[C@H]1N2C(=O)N1CCCCC1 was tested. Which “hERG current change (%, negative = inhibition) at 10uM” value did it give?
**A.** The value was -9.9%.

**Q.** COc1cccc(SCc2noc(C(=O)NCCCN3CCOCC3)c2C(=O)NCCCN2CCOCC2)c1 was tested. Which “hERG current change (%, negative = inhibition) at 10uM” value did it give?
**A.** The value was -4.2%.

**Q.** CCOC(=O)N1CCN(CCC(=O)c2ccc(Cl)cc2)CC1.Cl was tested. Which “hERG current change (%, negative = inhibition) at 10uM” value did it give?
**A.** Its value is -40.9%.

**Q.** How did the “hERG current change (%, negative = inhibition) at 10uM” value turn out when Cc1nonc1NC(=O)CSc1nnc(-c2ccoc2C)n1CC(C)C was run?
**A.** Its value is -17.1%.

**Q.** With CCOC(=O)C1(Cc2ccc(OC)cc2)CCN(C(=O)c2cncs2)CC1 as the compound, how does the “hERG current change (%, negative = inhibition) at 10uM” value read?
**A.** The value was -17.6%.

**Q.** With O=C(COc1ccc(Cl)cc1Cl)Nc1ccc(CN2CCCCC2)cc1 as the compound, how does the “hERG current change (%, negative = inhibition) at 10uM” value read?
**A.** The value was -67.9%.

**Q.** How did the “hERG current change (%, negative = inhibition) at 10uM” value turn out when CCOc1ccc(S(=O)(=O)N(CC(=O)Nc2cccnc2)c2ccc(F)cc2)cc1 was run?
**A.** The value was 2.96%.

**Q.** Cc1ccc(/C(O)=C2/C(=O)C(=O)N(c3ccccn3)C2c2ccc([N+](=O)[O-])cc2)cc1 (stereo not drawn) was tested. Which “hERG current change (%, negative = inhibition) at 10uM” value did it give?
**A.** The value was 8.83%.

**Q.** For COc1ccc(-c2nnnn2C)cc1S(=O)(=O)NCCc1ccccc1, which “hERG current change (%, negative = inhibition) at 10uM” value is on record?
**A.** The value was -2.23%.

**Q.** With COCCNC(=O)C(=O)N/N=C(\C)CC(=O)Nc1cccnc1 as the compound, how does the “hERG current change (%, negative = inhibition) at 10uM” value read?
**A.** The value was 8.89%.

**Q.** How did the “hERG current change (%, negative = inhibition) at 10uM” value turn out when CCCc1cc(=O)oc2cc(C)cc(OC(C)C(=O)NCC(O)c3ccccc3)c12 (stereo not drawn) was run?
**A.** The value was 7.42%.

**Q.** With COC(=O)c1ccc(NC(=O)C2CCCN2S(=O)(=O)c2ccc(OC)cc2)cc1 (stereo not drawn) as the compound, how does the “hERG current change (%, negative = inhibition) at 10uM” value read?
**A.** The value was -16.8%.

**Q.** Which “hERG current change (%, negative = inhibition) at 10uM” value does the source give for COc1ccc(CN(C)CC(O)COc2ccc(-c3ccccc3)cc2)cc1OC (stereo not drawn) here?
**A.** The value was -69.4%.

**Q.** How did the “hERG current change (%, negative = inhibition) at 10uM” value turn out when COc1ccc(NC(=O)CSc2c3c(nc4ccccc24)CCC3)c(OC)c1 was run?
**A.** Its value is -36.9%.

**Q.** Which “hERG current change (%, negative = inhibition) at 10uM” value does the source give for CC(C)N(C(=O)Cn1cnc2cc([N+](=O)[O-])ccc2c1=O)C(C)C here?
**A.** Its value is 7.76%.

**Q.** For CC(C)Cn1c(SCC(=O)N2CCCCC2)nc2ccccc2c1=O, which “hERG current change (%, negative = inhibition) at 10uM” value is on record?
**A.** The value was -24.7%.

**Q.** With COc1cc(CN2CCC(C(=O)N3CCN(c4ccccc4F)CC3)CC2)cc(OC)c1OC.O=C(O)C(=O)O as the compound, how does the “hERG current change (%, negative = inhibition) at 10uM” value read?
**A.** The value was -22.6%.

**Q.** For CCOc1cc(C)c(S(=O)(=O)N2CCCC2)cc1C, which “hERG current change (%, negative = inhibition) at 10uM” value is on record?
**A.** Its value is -14.6%.

**Q.** With Cc1ccc(-c2nc3ccccc3c(=O)n2CCCn2ccnc2)cc1 as the compound, how does the “hERG current change (%, negative = inhibition) at 10uM” value read?
**A.** The value was -57.7%.

**Q.** How did the “hERG current change (%, negative = inhibition) at 10uM” value turn out when CNC(=O)CCN(Cc1ccco1)S(=O)(=O)c1ccc(OC)c(OC)c1 was run?
**A.** The value was 14.1%.

**Q.** Which “hERG current change (%, negative = inhibition) at 10uM” value does the source give for COc1ccc(C(C)=O)cc1CN1C(=O)NC2(CCCCCC2)C1=O here?
**A.** Its value is -3.9%.

**Q.** Which “hERG current change (%, negative = inhibition) at 10uM” value does the source give for CCCCNC(=O)c1sc2ncnc(N3CCc4ccccc4C3)c2c1C here?
**A.** Its value is -50.5%.

**Q.** COc1cccc2sc(N(CCN(C)C)C(=O)/C=C/c3cccs3)nc12.Cl was tested. Which “hERG current change (%, negative = inhibition) at 10uM” value did it give?
**A.** The value was -41.5%.

**Q.** How did the “hERG current change (%, negative = inhibition) at 10uM” value turn out when CCOC(=O)c1c(S(=O)(=O)NCCc2ccco2)c(C)n(C)c1C was run?
**A.** The value was -1.25%.

**Q.** How did the “hERG current change (%, negative = inhibition) at 10uM” value turn out when CCOC(=O)c1[nH]c2ccc(OC)cc2c1NC(=O)CCN1CCSCC1 was run?
**A.** Its value is -5.8%.

**Q.** O=C1CC2(CCN(C(=O)COc3ccccc3)CC2)Oc2ccccc21 was tested. Which “hERG current change (%, negative = inhibition) at 10uM” value did it give?
**A.** The value was -67.4%.

**Q.** CCOc1ccc(S(=O)(=O)N2CCN(C(=O)c3ccncc3)CC2)cc1 was tested. Which “hERG current change (%, negative = inhibition) at 10uM” value did it give?
**A.** The value was 4.67%.

**Q.** How did the “hERG current change (%, negative = inhibition) at 10uM” value turn out when Cc1nc(Nc2ccc(C(=O)O)cc2)nc(Nc2ccc(C(=O)O)cc2)c1[N+](=O)[O-] was run?
**A.** The value was 15.3%.

**Q.** How did the “hERG current change (%, negative = inhibition) at 10uM” value turn out when C=CCc1ccccc1OCC(O)CN1CCN(c2ccc(C)cc2)CC1 (stereo not drawn) was run?
**A.** Its value is -44.7%.

**Q.** For CCN1CCN(c2ccc(S(=O)(=O)N3CCCCC3)cc2NC(=O)c2cccc(C)c2[N+](=O)[O-])CC1, which “hERG current change (%, negative = inhibition) at 10uM” value is on record?
**A.** The value was -28.8%.

**Q.** Which “hERG current change (%, negative = inhibition) at 10uM” value does the source give for O=C(NNC(=O)C1CCN(C(=O)Nc2ccccc2)CC1)c1ccc([N+](=O)[O-])cc1 here?
**A.** Its value is 2.62%.

**Q.** Nc1cc(-c2ccccc2)nn1Cc1ccc(Cl)cc1 was tested. Which “hERG current change (%, negative = inhibition) at 10uM” value did it give?
**A.** Its value is -19%.

**Q.** Which “hERG current change (%, negative = inhibition) at 10uM” value does the source give for CCOC(=O)N1CCN(CC(O)COc2cc(C)cc(C)c2)CC1.Cl (stereo not drawn) here?
**A.** Its value is -12.7%.

**Q.** How did the “hERG current change (%, negative = inhibition) at 10uM” value turn out when Cc1ccc(NC(=O)CCN2CCOCC2)cc1C was run?
**A.** The value was 14.1%.
